Source: PubChem BioAssay (several laboratories)
This is a sample that favours compounds with a hit; in the whole collection about 1.3% have one here.
PrP 5UTR inh = suppresses PrP 5' UTR mRNA reporter expression | inhibition, % (no concentration beside the values) | AID 488862 | cell-based PrP 5' UTR mRNA reporter, plate reader | 340,000 tested, 0.35% active; in the data active = inhibition above about 52%; also: 0 = median of the neutral control wells
3CLpro inhibitor = SARS-CoV 3CLpro protease inhibition. P0C6X7. inhibition, % at 6 µM. recombinant SARS-CoV 3CLpro, quenched FRET peptide cleavage. 290,000 tested, 0.14% active; in the data active = inhibition above about 12%
PrPC TRFRET = cell surface PrPC inhibition, primary TR-FRET screen. AID 720596. inhibition, % at 13.8 µM. P04156. TR-FRET read-out. 370,000 tested, 0.43% active; in the data active = inhibition above about 24%; also: 0% = median of the test wells and 100% = reference compound wells
CCHFV vOTU inh = blocks the CCHF virus ovarian tumor domain protease; 370,000 tested, 0.55% active; inhibition, % at 11.5 µM; CCHFV vOTU protease, Pep-AMC fluorescence; in the data active = inhibition above about 30%; also: 0% = vehicle wells with enzyme and 100% = no enzyme wells
PrPC confirm = confirmation of inhibitors of cell surface human prion protein | shares compounds with PrPC TRFRET | cell surface PrPC level, TR-FRET | inhibition, % at 13.8 µM | 1,500 tested, 65% active | AID 743200; in the data active = inhibition above about 25%
LD9 tox = kills or reduces viability of LD9 cells in PrPc counter-screen; 1,500 tested, 29% active; shares compounds with PrPC TRFRET; inhibition, % at 13.8 µM; LD9 cells cytotoxicity, luminescence viability; in the data active = inhibition above about 9.5%
Starred values were filed as active, the others as inactive; . = no result shown.

SMILES	PrP 5UTR inh	3CLpro inhibitor	PrPC TRFRET	CCHFV vOTU inh	PrPC confirm	LD9 tox
O=C(NCc1ccccc1)C(=O)Nc1nc(C23CC4CC(CC(C4)C2)C3)cs1	4.6	1.3	1.4	-8.6	.	.
C=C(CO)CC1CC(O)[C@]2(C)OC3CC4OC5C[C@]6(C)O[C@]7(C)CCC8OC9C[C@]%10(C)OC%11C(C)=CC(=O)OC%11CC%10OC9C[C@@H](C)C8OC7CC6O[C@]5(C)C/C=C\C4OC3CC2O1 (stereo partly specified)	-15.8	3.5	7.3	-9.3	.	.
COc1cccc(NC(=O)CCC2CCN(C(=O)C3CC=CCC3)CC2)c1 (stereo unspecified)	-8.4	1.6	29.4*	-9.7	7.9	-3.2
CC(=O)c1cccc(NC(=O)c2cc(=O)[nH]c3ccc(S(=O)(=O)N4CCOCC4)cc23)c1	-6.1	.	1.4	-20.5	.	.
Cc1ccc2c(Cl)cc(Cl)c(OCC(=O)O)c2n1	-2.8	1.8	-5.9	1.3	.	.
Cc1cc(NC(=O)CCC(=O)N(c2ccccc2)C(C(=O)NC2CCCC2)c2cccs2)no1 (stereo unspecified)	-20.9	1.5	63.4*	1.3	58.6*	-2.5
COc1ccccc1/C=C1\C(=O)Nc2ccccc21	-15.7	2.3	13.0	-3.8	.	.
COc1cc(NC(=S)Nc2cccc(Cl)c2Cl)c(OC)cc1Cl	-7.3	-1.4	5.5	6.3	.	.
CN1CCN(c2ccc([N+](=O)[O-])cc2C(=O)c2ccc(Br)cc2)CC1	-31.6	1.2	-14.9	0.8	.	.
COc1cccc(NC(=O)c2nc(S(C)(=O)=O)ncc2Cl)c1	-24.0	2.5	82.6*	7.9	6.3	93.6*
O=C(CSc1cccc[n+]1[O-])Nc1cc(Cl)ccc1[N+](=O)[O-]	-9.2	.	-17.3	-5.6	.	.
C=CCn1c(=O)c2ccccc2n2c(Sc3nnnn3-c3ccccc3)nnc12	-1.6	-8.8	2.2	2.8	.	.
O=C(Nc1ccc(N2CCN(C(=O)c3ccco3)CC2)cc1)c1ccc2c(c1)OCO2	-12.0	-5.8	25.3*	-2.0	14.9	2.9
CC(C)(C)NC(=O)C(c1ccncc1)N(Cc1ccc(F)cc1)C(=O)c1ccc(-c2ccccc2)[nH]1 (stereo unspecified)	-5.9	11.7	27.0*	12.4	15.1	-4.1
Clc1ccc(CSc2nnc(-c3ccc4c(c3)OCO4)o2)cc1	-14.4	1.6	4.5	16.0	.	.
CC[C@@H]1CCC[C@@H](O)[C@@H](C)C(=O)O[C@H](C)[C@@H](C)C/C=C(C)/C(OC)=C\C(=O)N(C)C([C@@H](C)CC)C(=O)N(C)[C@@H](C(C)C)C(=O)N(C)[C@@H](COC)C(=O)N2CCC[C@H]2C(=O)N(C)[C@@H](C(C)C)C(=O)N2CCC[C@H]2C(=O)O1 (stereo partly specified)	.	.	41.4*	15.6	51.1*	15.7*
COc1ccccc1-c1n[nH]c(=S)n1-c1ccccc1	-25.0	4.7	48.4*	6.0	61.1*	5.9
Nc1ncnc2c1ncn2[C@@H]1O[C@H](CNCc2ccccc2OC2OC(CO)C(O)C(O)C2O)[C@@H](O)[C@H]1O (stereo partly specified)	-22.3	.	-5.9	-4.8	.	.
CCCOc1ccc(/C(O)=C2\C(=O)C(=O)N(c3ccccn3)C2c2ccccc2F)cc1C (stereo unspecified)	6.9	7.3	44.5*	-3.4	89.4*	-3.2
CC(=O)OC1CCC2(C)C(CCC3C4CC=C(C(C)=O)C4(C)OC(=O)CC32)C1 (stereo unspecified)	.	.	71.6*	7.1	-15.8	91.1*
CC1CCc2sc(C(=O)Nc3ccc(C(N)=O)cc3)cc2C1 (stereo unspecified)	-64.1	1.4	69.9*	10.4	44.2*	0.2
COCCN(CCOC)C(=O)CC(=O)N(CCOC)CCOC	1.6	5.2	27.5*	2.4	6.8	-0.5
Cn1cccc1Cc1nnc(SCC(=O)Nc2ccccc2F)n1CCc1ccccc1	-9.0	3.3	-0.5	-1.7	.	.
Cc1cc2nc(N)sc2cc1C	-78.5	1.5	35.7*	1.5	8.1	-3.5
COc1ccccc1C#Cc1cnc2c(c1)C(=O)N([C@H](C)CO)C[C@H](C)[C@@H](CN(C)S(=O)(=O)c1cn(C)cn1)O2	.	.	-7.9	-8.7	.	.
SMILES	PrP 5UTR inh	3CLpro inhibitor	PrPC TRFRET	CCHFV vOTU inh	PrPC confirm	LD9 tox
CCn1c(=O)c(C(=O)NCc2ccccn2)c(O)c2ccccc21	-10.2	-1.9	30.0*	-2.4	39.7*	-5.2
Cc1ccc(NC(=O)C2CCN(C(=O)c3ccccc3C)CC2)nc1	-15.4	.	6.2	-7.7	.	.
NC(=S)NN=C1CCCCCCCC1	-10.2	.	-4.2	-1.8	.	.
Nn1c(SCc2ccc(Br)cc2)nnc1-c1n[nH]c2c1CCC2	.	.	25.3*	-1.1	18.9	8.3
COC(=O)c1nn(-c2ccc3c(c2)OCO3)cc1O	-68.0	-0.6	10.2	-22.6	.	.
CC(C)N=C(NC#N)SCc1ccccc1F	-38.3	-4.7	-1.4	-18.1	.	.
CCCSc1nc(N)c(C#N)c(-c2ccc(C)cc2)c1C#N	-21.5	-3.0	1.2	11.0	.	.
Cc1cc(NC(=O)CCC(=O)N(c2ccccc2)C(C(=O)NC2CCCC2)c2ccccc2)no1 (stereo unspecified)	-16.8	2.1	35.1*	18.5	51.7*	-3.4
Cc1cc2cc(CNC(=O)c3ccc(S(=O)(=O)N4CCCC4)cc3)ccc2n1C	-10.5	4.1	37.3*	2.5	67.5*	3.5
